TR SRC2 fluor cs: counter-screen for TRb-SRC2 inhibitors: fluorescence interference; TRb/SRC2 Texas Red total fluorescence interference; Potency, µM (doses to about 106 µM), inactives show top-dose fluorescence change, negative = quenching; 0.29% of 280,000 active; AID 1479; active = well fitted curve in either direction with a large enough effect; inconclusive = small, poorly fitted or top-dose-only effect
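Human TRβ ligand-binding domain (0.6 uM) and Texas Red SRC2 peptide (20 nM) in Tris buffer with 1 uM T3 and 5% DMSO were incubated with pinned compound for 5 hr at ambient temperature. Total fluorescence was computed as S + 2P (555/632 nm).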
Tau fibril FP: blocks human tau fibril formation measured by polarization. P10636. K18 P301L tau heparin fibrillization, Alexa594 FP, 6 h. Potency, µM (top dose mostly 57.7 µM), inactives show at the top dose activity, negative = inhibition, usual class: inhibitors. 0.39% of 280,000 active. AID 1468; note: nearly all actives have a fitted effect of over 55% in size
Target sequence (P10636 561-689 P618L limits assumed): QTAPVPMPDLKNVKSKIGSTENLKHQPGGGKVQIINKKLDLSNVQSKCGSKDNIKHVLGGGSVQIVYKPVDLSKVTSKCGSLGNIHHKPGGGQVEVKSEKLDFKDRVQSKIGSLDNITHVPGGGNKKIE
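K18 P301L tau (15 uM unlabeled/0.24 uM Alexa 594-labeled, final) + compound + heparin 20 uM final; 100 mM NaOAc pH 7; 6 hr 37 C; ThT 30 uM final added, 1 hr RT; FP ex 555/em 632 nm.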
TRb SRC2 PPI: TRbeta-SRC2 interaction inhibition; 0.065% of 280,000 active; P10828; Potency, µM (series often up to 106 µM), inactives show at the top dose activity change, negative = inhibition, usual class: inhibitors; TRbeta-SRC2 peptide binding, fluorescence polarization; receptor liganded with 1 µM T3; AID 1469;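 note: plate controls were bound peptide for no effect and peptide without receptor for full effect; nearly all actives have a fitted effect of over 50% in size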
Target sequence (P10828 whole entry, looked up): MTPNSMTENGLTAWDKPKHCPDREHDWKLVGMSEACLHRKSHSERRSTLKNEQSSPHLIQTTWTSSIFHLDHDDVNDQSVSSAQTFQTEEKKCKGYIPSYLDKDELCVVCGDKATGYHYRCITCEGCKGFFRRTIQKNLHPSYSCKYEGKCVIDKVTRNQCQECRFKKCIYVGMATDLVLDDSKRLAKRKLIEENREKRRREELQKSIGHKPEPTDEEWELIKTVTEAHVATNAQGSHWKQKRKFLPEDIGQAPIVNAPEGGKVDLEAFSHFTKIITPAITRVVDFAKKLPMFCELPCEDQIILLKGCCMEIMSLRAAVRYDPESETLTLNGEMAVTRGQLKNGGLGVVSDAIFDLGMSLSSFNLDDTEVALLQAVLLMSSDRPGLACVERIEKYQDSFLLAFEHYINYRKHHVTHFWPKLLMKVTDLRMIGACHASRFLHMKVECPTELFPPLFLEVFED
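Human TRb ligand-binding domain (0.6 uM) is mixed with 20 nM Texas Red SRC2 peptide and 1 uM T3; after compound addition and 5 hr at ambient temperature, polarization is measured and normalized to unbound and bound controls.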
Tau fluor counter: counter-screen for tau fibril formation inhibitors; AID 1463; Potency, µM (doses to about 57.7 µM), inactives show at the highest dose activity change, negative = decrease; tau K18 P301L Alexa594 fluorescence, heparin fibrillization; 0.93% of 280,000 active; note: nearly all actives have a fitted effect of over 55% in size
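Human K18 P301L tau (15 uM unlabeled plus 0.24 uM Alexa 594-labeled, final) in 100 mM sodium acetate pH 7 was mixed with compound and 20 uM heparin and incubated 6 hr at 37 C.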
Tau ThT inhib: inhibitors of human tau fibril formation, thioflavin T binding; AID 1460; 2.1% of 270,000 active; recombinant tau K18 P301L (four-repeat tau fragment), heparin-induced fibrillization, ThT fluorescence; Potency, µM (series often up to 57.4 µM), for inactives: at the highest dose activity, negative = inhibition, usual class: inhibitors; note: nearly all actives have a fitted effect of over 55% in size
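Aggregation was driven by heparin (20 uM final) acting on recombinant tau […] bearing P301L in 100 mM sodium acetate pH 7; fibrils were detected with Thioflavin T.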
Starred values were filed as active, the others as inactive; [ ] = remark or other dose. Most compounds without a hit are left out; they make up all but 3.1% or so of the library. Unless noted, calls come from the whole dose curve; as a rule, active = well fitted curve in the direction sought with a large enough effect; inconclusive = small, poorly fitted or top-dose-only effect, or another doubt; inactive = no such curve, though single readings can be large; an effect the other way counts as inactive or inconclusive. Unless noted, % is set by controls: 0 for no effect and ±100 for the full control effect; potency is the fitted concentration of half-maximal effect.

What do the screens show for `COc1ccc(F)cc1S(=O)(=O)NCCc1c(C)[nH]c2c(Cl)cccc12`?
TR SRC2 fluor cs: -3.5%; Tau fibril FP: 8.5%; TRb SRC2 PPI: 0.0%; Tau fluor counter: inconclusive; Tau ThT inhib: -8.5%

How did Cc1cccn2c(=O)c(/C=C(\C#N)c3nc4ccccc4n3C)c(Oc3ccc(Cl)cc3)nc12 do in these assays?
TR SRC2 fluor cs: -10.8%; Tau fibril FP: -0.6%; TRb SRC2 PPI: 7.1%; Tau fluor counter: -8.8%; Tau ThT inhib: inconclusive

What do the screens show for `N#Cc1ccccc1NS(=O)(=O)c1ccc(N2CCCCS2(=O)=O)cc1`?
TR SRC2 fluor cs: 0.4%; Tau fibril FP: 4.9%; TRb SRC2 PPI: -7.5%; Tau fluor counter: 17.7%; Tau ThT inhib: 11.4%

Results for COC(=O)c1cc(NC(=O)c2cc(-c3ccccc3Cl)oc2C(F)(F)F)ccc1N1CCOCC1 ?
TR SRC2 fluor cs: 0.2%; Tau fibril FP: inconclusive; TRb SRC2 PPI: 9.5%; Tau fluor counter: 12.6µM*[quencher]

Results for C=C1/C(=C\C=C2/CCC[C@]3(C)C([C@H](C)CCCC(C)(C)O)CC[C@@H]23)C[C@@H](O)C[C@@H]1O (some centres not stated) ?
TR SRC2 fluor cs: -1.6%; Tau fibril FP: inconclusive; TRb SRC2 PPI: 7.6%; Tau fluor counter: -5.8%; Tau ThT inhib: inconclusive

Results for COc1cc2c(C)c3c4c(cc(OC)c(OC)c4c2cc1OC)CCN3C ?
TR SRC2 fluor cs: -0.7%; Tau fibril FP: inconclusive; TRb SRC2 PPI: -7.3%; Tau fluor counter: 10µM*[quencher]; Tau ThT inhib: inconclusive

How did Cc1cccc(NC(=O)c2c(NC(=O)c3cccs3)sc3c2CCC(C)C3)c1 (configuration not stated) do in these assays?
TR SRC2 fluor cs: -0.4%; Tau fibril FP: -5.3%; TRb SRC2 PPI: -10.8%; Tau fluor counter: -16.1%; Tau ThT inhib: -3.8%

How did CC1=CC(C)(C)Nc2ccc(OC(=O)CCN3C(=O)c4ccccc4C3=O)cc21 do in these assays?
TR SRC2 fluor cs: 5.1%; Tau fibril FP: inconclusive; TRb SRC2 PPI: -4.0%; Tau fluor counter: inconclusive; Tau ThT inhib: inconclusive

How did O=C(Nc1ccc(Cl)c([N+](=O)[O-])c1)c1ccc(NCCCN2CCOCC2)c([N+](=O)[O-])c1 do in these assays?
TR SRC2 fluor cs: -0.5%; Tau fibril FP: -15.8%; TRb SRC2 PPI: -11.4%; Tau fluor counter: -27.7%; Tau ThT inhib: 2.51µM*

What do the screens show for `N#Cc1cc(Oc2cccc3cccnc23)c(-n2nnc3ccccc32)cc1C#N`?
TR SRC2 fluor cs: -3.3%; Tau fibril FP: -4.2%; TRb SRC2 PPI: 6.5%; Tau fluor counter: 15.8µM*[quencher]; Tau ThT inhib: -11.2%

How did CCOC(=O)c1cc(C#N)c(SCC(=O)OC)[nH]c1=O do in these assays?
TR SRC2 fluor cs: -0.7%; Tau fibril FP: -3.2%; TRb SRC2 PPI: -3.6%; Tau fluor counter: -10.6%; Tau ThT inhib: inconclusive

What do the screens show for `Cc1noc(NS(=O)(=O)c2ccc(N/C=C\C(=O)c3ccc(Br)cc3)cc2)c1C`?
TR SRC2 fluor cs: -7.7%; Tau fibril FP: -2.2%; TRb SRC2 PPI: 3.0%; Tau fluor counter: -24.7%; Tau ThT inhib: 12.6µM*

Results for Cc1oc2ncn(C)c(=O)c2c1C(=O)NC(C)c1ccccc1 (configuration not stated) ?
TR SRC2 fluor cs: 0.282µM*[quencher]; Tau fibril FP: -14.2%; TRb SRC2 PPI: -29.5%; Tau fluor counter: -10.0%; Tau ThT inhib: -1.3%

How did Cc1ccc(C)c(CSc2nc3ccncc3n2CC(=O)Nc2ccc(C)c(C)c2)c1 do in these assays?
TR SRC2 fluor cs: -1.6%; Tau fibril FP: -15.4%; TRb SRC2 PPI: 2.1%; Tau fluor counter: inconclusive; Tau ThT inhib: -9.1%

Results for Cc1ccc(C(=O)NCc2ccccn2)cc1Cl ?
TR SRC2 fluor cs: -4.6%; Tau fibril FP: 2.9%; TRb SRC2 PPI: -3.6%; Tau fluor counter: -4.6%; Tau ThT inhib: -4.2%

Results for N#CC1=C(N)NC(SCc2ccc(F)cc2)=C(C#N)C12CCCCC2 ?
TR SRC2 fluor cs: -1.8%; Tau fibril FP: inconclusive; TRb SRC2 PPI: -4.1%; Tau fluor counter: 17.8µM*[quencher]; Tau ThT inhib: -8.0%

Results for CC(=O)OC[C@@]1(O)C[C@]23CCC4c5ccoc5CC[C@@]4(C)C2CCC1C3 (some centres not stated) ?
TR SRC2 fluor cs: -2.2%; Tau fibril FP: -3.8%; TRb SRC2 PPI: -2.3%; Tau fluor counter: -4.6%; Tau ThT inhib: -5.8%

Results for Cc1ccc(NC2=C(NCCO)C(=O)c3ccccc3C2=O)cc1 ?
TR SRC2 fluor cs: 1.1%; Tau fibril FP: inconclusive; TRb SRC2 PPI: -7.6%; Tau fluor counter: inconclusive; Tau ThT inhib: 22.4µM*

Results for COc1ccc(OC)c(Nc2nc3ccccc3nc2-n2nc(C)cc2C)c1 ?
TR SRC2 fluor cs: 0.7%; Tau fibril FP: inconclusive; TRb SRC2 PPI: 7.7%; Tau fluor counter: 12.6µM*[quencher]; Tau ThT inhib: -9.8%

How did CCc1ccccc1NC(=O)CN1C(=O)c2cccnc2Sc2ccccc21 do in these assays?
TR SRC2 fluor cs: inconclusive; Tau fibril FP: -1.4%; TRb SRC2 PPI: -3.3%; Tau fluor counter: -4.4%; Tau ThT inhib: -14.8%

How did COc1ccc2cc(CNc3ccc(C)cc3)c(=O)n(CC(=O)Nc3ccc(C)cc3Cl)c2c1 do in these assays?
TR SRC2 fluor cs: -0.1%; Tau fibril FP: 11.5%; TRb SRC2 PPI: -0.8%; Tau fluor counter: inconclusive; Tau ThT inhib: -0.5%

Results for C=CCSC1=N/C(=C\C=C\c2ccco2)C(=O)S1 ?
TR SRC2 fluor cs: inconclusive; Tau fibril FP: inconclusive; TRb SRC2 PPI: -3.7%; Tau fluor counter: inconclusive; Tau ThT inhib: 12.6µM*

Results for O=C(Nc1cc(Cl)cc(Cl)c1)c1ccc(F)c(S(=O)(=O)NCc2ccccc2Cl)c1 ?
TR SRC2 fluor cs: -3.2%; Tau fibril FP: 8.91µM*; TRb SRC2 PPI: 5.5%; Tau fluor counter: inconclusive; Tau ThT inhib: 3.6%

How did O=C(Nc1ccc(N2CCCCC2)c(Cl)c1)c1ccc(N2CCOCC2)c([N+](=O)[O-])c1 do in these assays?
TR SRC2 fluor cs: -4.3%[53 µM]; Tau fibril FP: inconclusive; TRb SRC2 PPI: -15.4%[53 µM]; Tau fluor counter: inconclusive; Tau ThT inhib: inconclusive

What do the screens show for `CC(C)C[C@@H](CC(=O)N[C@@H](CCC(=O)O)CC(=O)O)NC(=O)[C@@H]1CNCC[C@H]1NC(=O)C[C@@H](NC(=O)C[C@H](Cc1ccccc1)NC(=O)[C@@H]1CCCC[C@H]1N)C(C)C`?
TR SRC2 fluor cs: -1.4%; Tau fibril FP: 1.3%; TRb SRC2 PPI: 1.3%; Tau fluor counter: -7.2%; Tau ThT inhib: -11.4%

What do the screens show for `Oc1ccc(N=C/C=C/c2ccc(Br)cc2)cc1-c1nc2ccccc2s1`?
TR SRC2 fluor cs: -11.6%; Tau fibril FP: -23.2%; TRb SRC2 PPI: 2.2%; Tau fluor counter: inconclusive; Tau ThT inhib: 11.2µM*

Results for Nc1nc(-c2ccc(Cl)cc2)c(N=Nc2ccc(S(=O)(=O)N3CCOCC3)cc2)s1 ?
TR SRC2 fluor cs: 1.6%; Tau fibril FP: inconclusive; TRb SRC2 PPI: 0.6%; Tau fluor counter: 11.2µM*[quencher]; Tau ThT inhib: 14.1µM*
